Experimental data from the supplement of paper PMC6555819.

Assays:
Assay in all cases: PBM binding z-score (relative to random genomic background probes); higher = stronger binding; sequences stand for … in GC…GCGATTGACAGCGTAGAATGAAGG
[1] = system: FXR:RXRa (NR concentration 270 nM, RXRa partner concentration 90 nM)
In short: (§1)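 Custom Agilent 4×180K protein-binding microarrays carried double-stranded probes, each with a 34-nt variable region. These regions held direct-repeat seeds, single-nucleotide variants, half-site ablations and random human genomic background sequences. Ligand-free nuclear receptor dimers were incubated on the arrays for 1 h, antibodies against each partner (one per run) detected binding, and scanned fluorescence was regression-normalized. Binding z-scores take the random background probes as reference.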

[2] = system: LXRa:RXRa (NR concentration 270 nM, RXRa partner concentration 90 nM)
In short: as §1

[3] = system: LXRa homodimer (NR concentration 270 nM)
In short: as §1

[4] = system: LXRb:RXRa (NR concentration 270 nM, RXRa partner concentration 90 nM)
In short: as §1

[5] = system: LXRb homodimer (NR concentration 270 nM)
In short: as §1

[6] = system: PPARa:RXRa (NR concentration 270 nM, RXRa partner concentration 90 nM)
In short: as §1

[7] = system: PPARg:RXRa (NR concentration 180 nM, RXRa partner concentration 90 nM)
In short: as §1

[8] = system: PPARg:RXRa 270nM:90nM, anti-RXR (NR concentration 270 nM, RXRa partner concentration 90 nM)
In short: as §1

[9] = system: PPARg:RXRa 30nM:10nM, anti-RXR (NR concentration 30 nM, RXRa partner concentration 10 nM)
In short: as §1

[10] = system: PPARg:RXRa 90nM:30nM, anti-RXR (NR concentration 90 nM, RXRa partner concentration 30 nM)
In short: as §1

[11] = system: PPARg:RXRa DBDmut IVT, anti-RXR (DBD mutation: RXRa K156A/R161A, NR concentration 270 nM, RXRa partner concentration 90 nM)
In short: as §1

[12] = system: PPARg:RXRa IVT, anti-PPARg (NR concentration 270 nM, RXRa partner concentration 90 nM)
In short: as §1

[13] = system: PPARg DBDmut:RXRa IVT, anti-PPARg (DBD mutation: PPARg1 K132A/R137A, NR concentration 270 nM, RXRa partner concentration 90 nM)
In short: as §1

[14] = system: PPARg DBDmut IVT, anti-PPARg (DBD mutation: PPARg1 K132A/R137A, NR concentration 270 nM)
In short: as §1

[15] = system: PPARg homodimer (NR concentration 180 nM)
In short: as §1

[16] = system: PXR:RXRa (NR concentration 270 nM, RXRa partner concentration 90 nM)
In short: as §1

[17] = system: PXR homodimer (NR concentration 270 nM)
In short: as §1

[18] = system: RARa:RXR (NR concentration 270 nM, RXRa partner concentration 90 nM)
In short: as §1

[19] = system: RARa homodimer (NR concentration 270 nM)
In short: as §1

[20] = system: RARb:RXRa (NR concentration 270 nM, RXRa partner concentration 90 nM)
In short: as §1

Sequence	PBM binding z-score [1]	PBM binding z-score [2]	PBM binding z-score [3]	PBM binding z-score [4]	PBM binding z-score [5]	PBM binding z-score [6]	PBM binding z-score [7]	PBM binding z-score [8]	PBM binding z-score [9]	PBM binding z-score [10]	PBM binding z-score [11]	PBM binding z-score [12]	PBM binding z-score [13]	PBM binding z-score [14]	PBM binding z-score [15]	PBM binding z-score [16]	PBM binding z-score [17]	PBM binding z-score [18]	PBM binding z-score [19]	PBM binding z-score [20]
ACTAGCAGGCCAAGGGTCACTCAAGATTAGTCCG	2.48	2.76	0.0687	2.81	-0.402	4.43	7.75	7.53	7.41	8.63	0.983	4.06	-0.0619	-0.0525	2.65	3.21	-0.112	3.84	0.215	3.41
TCGAGTAGGTTAGTCGCGGCATTCAGCCAACATA	-0.279	-0.139	-0.606	-0.576	-1.32	0.228	-0.37	0.565	1.03	0.9	1.72	0.971	-0.971	-1.42	-0.911	-0.398	-0.771	-0.208	-0.937	-0.138
TCTCGGAGGACACGAAAGGTCAGAGCCCGACATC	2.84	3.75	3.31	3	-0.257	3.36	1.57	2.78	2.36	2.59	1.33	1.82	-0.244	-0.279	3.83	3.99	0.732	4.46	1.38	4.29
CCTTACGGGTCACTCCACGTTATAGCATCGGAGT	4.04	3.03	0.131	2.58	0.341	4.28	3.02	3.29	1.1	2.31	2.55	3.09	0.675	0.232	2.03	2.39	0.155	3.01	0.911	3.44
CGTTAAAGTTCAAGGTAACGTAACAGAAAGCAGC	6.06	5.3	2.94	3.2	1.15	4.56	3.3	4.01	1.81	3.27	0.894	2.08	0.767	0.8	1.94	3.79	2.16	2.94	2.05	4.96
TCATATAGGTAAATGCTAGGTGTAAGTCCGATCT	0.454	0.941	0.2	0.659	-0.0969	1.05	0.749	2.17	3.9	2.97	3.8	1.94	0.286	1.15	0.2	0.655	-0.0284	0.00446	1.01	0.377
AGAAGGAGGTTAAGATCAGGGAAACAGAATACAT	1.65	1.79	0.422	2.19	1.11	2.82	1.84	1.67	0.855	1.19	1.24	1.78	1.73	0.272	2.06	1.5	1.36	1.51	1.44	1.85
ACTATTAGTTGACTTACGGCAACCGATACGACGC	0.213	0.066	0.174	0.412	0.908	-0.179	1.09	0.0509	0.212	0.113	-0.0111	0.189	0.614	1.35	0.496	-0.0445	-0.0464	0.256	0.942	0.199
TATACAGGGTCAAAGGCCAGGGTACGAATGTCGA	6.87	6.23	2.51	4.8	2.5	6.27	8.53	7.29	5.77	6.97	2.06	4.98	2.34	1.6	2.3	4.41	0.905	6.05	1.67	4.48
TAGCCTAGGTCATTCAGGGGCCAGTAAAGAAAGC	4.75	4.05	0.681	3.17	0.778	3.73	1.61	2.56	0.576	1.76	1.81	3.14	0.536	0.653	1.04	2.39	-0.023	3.28	0.0478	3.86
TCTATTAGTTGATTAGTGCAACCGAAACAGCGGA	0.567	0.676	0.422	0.608	0.403	0.779	-0.179	2.12	3.55	2.78	1.81	0.352	1.1	1.5	0.86	0.603	0.441	0.464	1.06	0.332
CCGACTGGGGCATATGGTTACCATAAGCCAGCCC	-0.611	-0.598	-0.857	-0.657	-1.1	0.208	1.47	1.94	0.491	1.32	1.89	2.21	-0.616	-1.62	-0.697	-0.746	-0.567	-0.363	-0.355	0.172
CTACCTAGGTGAACAAGGTCGTTGATTACTATTC	0.921	0.98	0.31	1.61	-0.219	2.31	1.31	1.36	-0.0446	0.717	4.5	3.81	0.734	0.335	1.52	2.25	1.14	1.95	0.759	1.5
GCAGACAGGTGAAACTCAGGTAACTCAGGGTGGC	0.432	0.209	-0.137	-0.208	-0.746	1.13	0.585	0.196	-0.602	-0.156	0.904	0.656	-0.318	-0.994	-0.214	0.118	-0.356	0.625	-0.536	0.901
